Source: the supplement of paper PMC6555819

Key:
Assay in all cases: PBM binding z-score (relative to random genomic background probes); higher = stronger binding; sequences stand for … in GC…GCGATTGACAGCGTAGAATGAAGG
[1] = test system: FXR:RXRa (NR concentration 270 nM, RXRa partner concentration 90 nM)
Summary of the method: (§1)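 Regression normalization was applied to scanned fluorescence from custom Agilent 4×180K protein-binding microarrays. Before scanning, arrays were incubated 1 h with ligand-free nuclear receptor dimers, and binding was detected with antibodies against each partner (one per run). Binding z-scores use the random background probes as reference.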

[2] = test system: LXRa:RXRa (NR concentration 270 nM, RXRa partner concentration 90 nM)
Summary of the method: as §1

[3] = test system: LXRa homodimer (NR concentration 270 nM)
Summary of the method: as §1

[4] = test system: LXRb:RXRa (NR concentration 270 nM, RXRa partner concentration 90 nM)
Summary of the method: as §1

[5] = test system: LXRb homodimer (NR concentration 270 nM)
Summary of the method: as §1

[6] = test system: PPARa:RXRa (NR concentration 270 nM, RXRa partner concentration 90 nM)
Summary of the method: as §1

[7] = test system: PPARg:RXRa (NR concentration 180 nM, RXRa partner concentration 90 nM)
Summary of the method: as §1

[8] = test system: PPARg:RXRa 270nM:90nM, anti-RXR (NR concentration 270 nM, RXRa partner concentration 90 nM)
Summary of the method: as §1

[9] = test system: PPARg:RXRa 30nM:10nM, anti-RXR (NR concentration 30 nM, RXRa partner concentration 10 nM)
Summary of the method: as §1

[10] = test system: PPARg:RXRa 90nM:30nM, anti-RXR (NR concentration 90 nM, RXRa partner concentration 30 nM)
Summary of the method: as §1

Sequence | PBM binding z-score [1] | PBM binding z-score [2] | PBM binding z-score [3] | PBM binding z-score [4] | PBM binding z-score [5] | PBM binding z-score [6] | PBM binding z-score [7] | PBM binding z-score [8] | PBM binding z-score [9] | PBM binding z-score [10]
ATTTGTAGGTTAGGGTCATTCAGAAAGTAGGGAA | 5.22 | 4.68 | 2.51 | 4.9 | 3.24 | 5.52 | 6.37 | 5.83 | 3.41 | 5.27
CGAACTAGGTCACCAGGACTGTGAAGAGGTTGGA | 4.32 | 2.55 | -0.155 | 1.59 | -0.403 | 5.08 | 8.54 | 6.81 | 4.45 | 6.79
CAAGCTAGGTCAAAGGTCAAAGTCGAGCCAACCA | 8.68 | 7.38 | 5.19 | 7.27 | 2.73 | 7.38 | 12.9 | 10.7 | 12 | 12
GATACAGGGTGAAGGCCAGAGTACGCGTATTGAT | -0.425 | -0.357 | -0.615 | -0.42 | -0.925 | 1.08 | 1.41 | 1.72 | 0.138 | 0.958
CGAACTAGGTCAAAGGACAGTGATAGGCGACGTA | 3.8 | 2.62 | 0.0431 | 1.64 | -0.0452 | 5.27 | 10.2 | 8.27 | 8.49 | 9.35
ATCGAAAGGTCGTCGAGGTGAGTATACACCGTTT | 4.79 | 4.28 | 0.169 | 3.19 | 0.543 | 4.87 | 3.07 | 3.97 | 1.22 | 2.66
CCTAGTTGGTCAGGAGGCCACACACCGGATATGA | 0.457 | 0.364 | 0.335 | 0.191 | 0.0739 | 0.181 | 0.848 | 0.732 | 0.118 | 0.128
ATATGTAGGTTAGGGTCATTCACAAAGTAGGGAA | 4.56 | 4.43 | 1.56 | 4.7 | 1.64 | 5.7 | 7.65 | 6.7 | 3.97 | 6.22
CCTTACGGGTAACTCCAGGTTATAGCATCGGAGT | 0.565 | 7.03 | 3.25 | 4.13 | 0.0113 | 0.572 | 0.317 | 0.049 | -0.487 | -0.0126
CACACTAGGTCAAGAGGTCAAAGTCCGCTTCCCG | 7.5 | 6.61 | 7.43 | 5.8 | 2.67 | 6.33 | 9.41 | 7.85 | 7.67 | 8.14
TAGCCTAGGTCAGATCGGGCCAGTCTACGCTATA | 1.89 | 1.15 | -0.542 | 0.223 | -0.401 | 1.82 | 0.647 | 0.822 | -0.388 | 0.205
CCCCGGAGGACAGAAGGTCAGAGCTGTCCGCTTT | 0.952 | 1.41 | 0.417 | 1.09 | -0.645 | 1.87 | -0.0611 | 0.529 | -0.911 | 0.0217
CGAACTAGGTCAAAGGACAGTGTAAGGCGACGTA | 3.76 | 2.6 | -0.176 | 1.73 | -0.314 | 5.13 | 9.94 | 8.19 | 6.9 | 8.83
ATATGTAGGTTAGCTGGCGTCATTCAGACTAGGC | -0.167 | 0.0704 | -0.277 | -0.239 | 0.141 | 1.69 | 2.61 | 2.43 | 0.729 | 1.81
CGAACTAAGTCACCAGGACAGTGAAGAGGTTGGA | -0.00843 | -0.109 | -0.233 | -0.378 | -0.234 | 0.219 | 0.494 | 0.0365 | 0.0312 | -0.255
CCTCGGAGGACACCAGGAGGTCAGAGCTGCCAGA | 1.2 | 1.69 | 0.739 | 1.12 | -0.792 | 2.14 | 0.153 | 0.169 | -0.691 | -0.278
ATATGTAGGTTAGGGTGATTCAGAAAGTAGGGAA | 1.37 | 1.32 | 0.569 | 1.83 | 1.47 | 3.62 | 5.4 | 4.45 | 2.06 | 3.62
TTACAAAGGTGAAAGGTCGTTGATGCACGCCTTG | 5.91 | 4.66 | 0.507 | 4.08 | -0.0513 | 6.21 | 9.23 | 8.27 | 8.34 | 8.62
CGTCAAAGCTCAACTAAGGTAACGTAAAGCACGC | 0.16 | -0.241 | -0.0906 | -0.093 | -0.32 | -0.0617 | 0.335 | -0.241 | -0.2 | -0.494
CAAACTAGGTCAAGAGGTCAAACTCCGCTTCCCG | 7.36 | 6.74 | 6.8 | 5.98 | 2.74 | 6.77 | 10.1 | 8.55 | 7.7 | 9.09
CGAACTAGGTCACCCGGACAGTGAAGAGGTTGGA | 3.91 | 2.15 | 0.102 | 1.65 | 0.00893 | 4.76 | 8.61 | 6.77 | 4.46 | 6.25
GATACAGAGTCAGCTAGAGGCCAGAGTATGGAAA | -0.527 | -0.699 | -0.703 | -0.919 | -1.16 | -0.619 | 0.312 | -0.242 | -0.296 | -0.352
GGAACGAGGGCAAAGGTGATAGCATCTGTCGACG | 2.08 | 1.64 | -0.402 | 1.23 | -0.651 | 4.97 | 9.32 | 8.6 | 7.51 | 9.41
